Experimental data from PubChem BioAssay AID2283364 (EPA ToxCast).
Results filed as inconclusive are left out. Activity calls are given as the source filed them. How the source made its calls: active means hit-call score of the fitted dose curve at least 0.9, where 1 is the maximum; inconclusive means response in the unintended direction; inactive means score below 0.9.

Biological target: human FK-506 Binding Protein (FKBP12), FKBP1A (gene 2280) (UniProt P62942)
Test: NVS_OR_hFKBP12: NovaScreen (NVS) Nuclear Receptor Binding Assay for human FK-506 Binding Protein (FKBP12)
Method: NVS_OR_hFKBP12 is a biochemical, single-readout assay that uses extracted gene-proteins from E. coli in a cell-free assay. Measurements were taken 0.75 hour after chemical dosing in a 48-well plate.NVS_OR_hFKBP12 is one of one assay component(s) measured or calculated from the NVS_OR_hFKBP12 assay. It is designed to make measurements of radioligand binding, a form of binding reporter, as detected with scintillation counting signals by Filter-based radiodetection technology.Data from the assay component NVS_OR_hFKBP12 was analyzed into 1 assay endpoint. This assay endpoint, NVS_OR_hFKBP12, was analyzed in the positive analysis fitting direction relative to DMSO as the negative control and baseline of activity. Using a type of binding reporter, loss-of-signal activity can be used to understand changes in the binding as they relate to the gene FKBP1A. Furthermore, this assay endpoint can be referred to as a primary readout, because the performed assay has only produced 1 assay endpoint. To generalize the intended target to other relatable targets, this assay endpoint is annotated to the misc protein intended target family, where the subfamily is chaperone.
Binding assays used specific radioligands (tritiated, iodinated) with non-radioactive competitive displacement ligands in agonist or antagonist protocols (as indicated) and various reference compounds and inhibitors to titrate specific binding to receptors and transporters. Most enzyme assays (CYPs, kinases, phosphatases, proteases, HDACs) used recombinant protein and specific substrates (fluorescence mostly, some colorimetric and radioactive) and inhibitors, followed by a biochemical separation of substrate and product. All assays for the biochemical HTS were initially run in duplicate at a single concentration (10 uM for CYP450 assays and 25 uM for all others). Assay-chemical combinations meeting a pre-defined threshold (e.g., 30% inhibition and other criteria defined below) were then run in singleton concentration-response format with maximum concentration of 20 uM for CYPs and 50 uM for all others. Each assay was run with positive and negative controls, and concurrent controls on every plate. The follow-up (secondary) screen tested active chemical-pairs in concentration series, as well as a few additional assays not tested in the primary screen, some selected negative inactives, and several cases re-run in the concentration series for confirmatory purposes.

Chain of human FK-506 Binding Protein (FKBP12), FKBP1A (gene 2280) (P62942 whole entry, looked up): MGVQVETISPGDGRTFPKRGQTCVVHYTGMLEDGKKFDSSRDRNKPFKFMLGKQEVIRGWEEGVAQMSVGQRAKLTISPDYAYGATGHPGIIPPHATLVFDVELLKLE

| Structure (SMILES) | outcome |
| --- | --- |
| Cc1ccc(O)cc1 | inactive |
| CCCCCCCCCCCC(=O)OC | inactive |
| CCc1ccc(O)c(C(C)(C)C)c1 | inactive |
| c1ccc2ccccc2c1 | inactive |
| COC(=O)c1ccccc1S(=O)(=O)NC(=O)Nc1nc(OC(F)F)cc(OC(F)F)n1 | inactive |
